Bioassay records as filed in PubChem.
HSF1 inh – HSF1 inhibition | 300,000 tested, 0.77% active | NIH3T3-HGL HSE-luciferase, MG132-induced, luminescence 8 h; stronger effect = lower value | activity change, negative = inhibition, % at 7.5 µM (by protocol) | AID 2098;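 active = more than half of replicate wells show activity change below -50%, luminescence cut by over half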;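 also: luciferase reports HSF-1 transcriptional activity via heat shock element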
NR0B1 inh – inhibits human nuclear receptor DAX1; 340,000 tested, 0.99% active; inhibition, % at 6.75 µM; HEK293 Gal4-DAX1 luciferase reporter, luminescence;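 active = inhibition above the mean over all tested compounds plus 3 SD, cut at about 4.2% in these data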;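 also: inhibition shows as a rise in luminescence from relieved DAX1 repression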
Target sequence (P51843 207-470 limits assumed): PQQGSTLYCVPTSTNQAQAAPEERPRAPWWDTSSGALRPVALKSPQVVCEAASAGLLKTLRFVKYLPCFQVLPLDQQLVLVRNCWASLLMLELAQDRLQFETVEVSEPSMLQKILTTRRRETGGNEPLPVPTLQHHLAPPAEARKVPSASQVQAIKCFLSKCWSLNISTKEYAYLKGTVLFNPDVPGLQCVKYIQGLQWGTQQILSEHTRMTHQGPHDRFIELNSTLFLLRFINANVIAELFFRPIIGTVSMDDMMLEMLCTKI
HSF1 activator – increases HSF-1 driven luciferase reporter signal; NIH3T3-HGL HSF-1 luciferase reporter, MG132, 8 h; 100% = twice DMSO control signal; activation, % at 9 µM; 300,000 tested, 1.7% active; AID 504408;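 active = mean replicate activation of at least 50% with a set share of replicates each reaching 50%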
AHR act – activators of human aryl hydrocarbon receptor; activation, % at 5 µM; AHR-responsive luciferase reporter cells, luminescence; 320,000 tested, 2.5% active; AID 2796; P35869; in the data active = activation above about 47%
FXN GAA850 act – activators of GAA850 frataxin (FXN) promoter; activation, % at 6 µM; HEK293 lucGAA850 FXN promoter luciferase reporter, 24 h; percent of 10 µM SAHA response; AID 540364; 360,000 tested, 0.56% active;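 active = activation above the average of all compounds screened plus 3 SD, cutoff fixed separately per campaign, cut at about 7.5% in these data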
Each line names hits and unclear results; the compound was inactive in the other large screens. Rows were chosen to be rich in hits. Some 5.4% of all compounds tested hit in one or more screens of this group.

O=C1C2=C(Nc3ccccc3SC2c2ccco2)c2ccccc21 (stereo unspecified)	AHR act 70
Cc1ccc(SCn2nnc3ccccc3c2=O)c(C)c1	HSF1 activator 65.6
Cc1ccc(OCC(=O)N/N=C2/SCC(=O)N2Cc2ccco2)cc1	NR0B1 inh 6.9
Cc1cc(C)c(C#N)c(SCc2nc3ccccc3[nH]2)n1	NR0B1 inh 4.8, HSF1 activator 60, AHR act 68
c1cncc(Nc2nc(-c3cccs3)cs2)c1	AHR act 58
CCN1CNC(=S)N(CCc2ccccc2)C1	none
Cc1ccc(-c2nc(C(F)(F)F)cc(=O)[nH]2)cc1	none
CN(Cc1ccco1)C(=O)C1CCCN(c2ncnc3c2nc2n3CCCCC2)C1 (stereo unspecified)	none
CC(C)N1CCc2c(sc(NC(=O)c3ccc([N+](=O)[O-])o3)c2C(N)=O)C1	HSF1 activator 110
O=C(N/N=C/c1c[nH]c2ccccc12)c1cc(Br)ccc1O	AHR act 77
C=C(C)Cn1c(C)cc(C)c(S(=O)(=O)c2cccc(C)c2)c1=O	none
CCOc1ccccc1NC(=O)c1ccc(OCC)c([N+](=O)[O-])c1	none
Cc1ccc(C2(c3noc(CN(C)Cc4cccnc4)n3)CCCC2)cc1	NR0B1 inh 4.5
COc1cc2c(cc1OC)C(c1ccc(-c3cc(Cl)ccc3Cl)o1)=NCC2	none
CC(C)N(Cc1nc(-c2ccc(Cl)cc2)no1)C(=O)CN(C)S(=O)(=O)c1ccc(Cl)cc1	HSF1 activator 85
COC(C(=O)Nc1ccc(S(=O)(=O)Nc2cccc3ccccc23)cc1)c1ccccc1 (stereo unspecified)	HSF1 activator 55
COc1ccc(CCCNC(=O)C2(C)Cc3c(-c4cccc(C(N)=O)c4)ccnc3O2)cc1 (stereo unspecified)	none (no result: HSF1 inh, NR0B1 inh, HSF1 activator, AHR act)
CCOC(=O)c1ccc(NC(=O)C2CC3CCC2C3)cc1 (stereo unspecified)	HSF1 activator 64 (no result: NR0B1 inh)
COc1ccc(OC)c(C(C(=O)NC2CCCCC2)N(C(=O)c2ccccn2)c2cccnc2)c1 (stereo unspecified)	none
COc1ccc(OC)c(C(=O)NC(CC(N)=O)c2ccc(N3CCN(c4ccc(F)cc4)CC3)c([N+](=O)[O-])c2)c1 (stereo unspecified)	none
N#C/C(=C\c1cn[nH]c1-c1ccc(Cl)cc1)C(=O)NC1CC1	AHR act 85
NC(=O)c1ccccc1NC(=O)/C=C/c1cccc(Cl)c1	none
Cc1cc(-c2nc3ccccc3s2)ccc1N	none (no result: HSF1 inh, HSF1 activator, AHR act)
COc1ccccc1NC(=O)c1cc(-c2ccc(C)o2)nc2ccccc12	AHR act 72
CCOC(=O)N1CCN(C(=O)CSc2nc3c([nH]c4ccccc43)c(=O)n2C)CC1	AHR act 51
O=C(N=Nc1c(O)[nH]c2ccccc12)c1ccco1	NR0B1 inh 4.4
COC(=O)CC/C(O)=C1/C(=N)CC(C)(C)CC1=O	HSF1 activator 58.4
O=C(ONC(=O)C1C2C=CC(C2)C1C(=O)NOC(=O)c1ccccc1)c1ccccc1 (stereo unspecified)	none (no result: HSF1 inh, HSF1 activator, AHR act)
Cc1cc(NC(=O)c2ccco2)ncc1NC(=O)Cc1ccccc1	none
O=C(NCCCn1ccnc1)c1sc2cccc(F)c2c1Cl	AHR act 78.2
CCc1ccc(C(C)NC(=O)COC(=O)c2ccc(-n3cnnn3)cc2)cc1 (stereo unspecified)	none (no result: HSF1 inh, HSF1 activator)
COc1ccc(NC(=O)C2Cc3c(-c4cccc(C(C)=O)c4)ccnc3O2)cn1 (stereo unspecified)	none (no result: HSF1 inh, NR0B1 inh, HSF1 activator, AHR act)
O=C(O)c1ccc(N/N=C/c2ccc(-c3cc(Cl)ccc3Cl)o2)cc1	none
c1ccc2nc(-c3ccc4c(c3)OCO4)ccc2c1	NR0B1 inh 5.0, AHR act 65
COc1ccc(N2C(=O)C(C)(C)C2c2c(O)ccc3ccccc23)cc1 (stereo unspecified)	HSF1 inh -73
NS(=O)(=O)c1ccc(CCNC(=O)COC(=O)/C=C/c2cc(Br)ccc2F)cc1	none (no result: HSF1 inh, NR0B1 inh, HSF1 activator)
Cc1cc(C)cc(OCc2nc3ncc(Br)cc3[nH]2)c1	AHR act 69
O=C(CN1CCCC1)Nc1ccc(-c2nc3cc(NC(=O)CN4CCCC4)ccc3o2)cc1	NR0B1 inh 5.8
CNC(=O)C[C@H]1C(=O)N(c2ccccc2)C[C@@H]1CSC	none (no result: HSF1 inh, HSF1 activator, AHR act)
COc1ccccc1CC(=O)NCCN1CCCCC1	none
COc1ccc(C2C(C#N)=C(N)Nc3nc4ccccc4n32)cc1 (stereo unspecified)	HSF1 activator 52.8
CCCCc1nc2cc(Cl)ccc2o1	none
CCOc1cccc2sc(NC(=O)CCS(=O)(=O)c3ccccc3)nc12	AHR act 57
CCN(CC)S(=O)(=O)c1ccc(-c2cn3ccccc3n2)cc1	none (no result: HSF1 inh, HSF1 activator, AHR act)
O=c1[nH]c(N/N=C/c2ccccc2)nc2ccccc12	none
O=C(NNS(=O)(=O)c1ccccc1)c1sccc1-n1cccc1	none
COc1cccc(-c2nnc(-c3ccc(C)o3)o2)c1	HSF1 activator 63
